An excerpt weighted towards active compounds, which were near 12% of everything screened.
HP1b binding inh: HTS for Inhibitors of HP1-beta Chromodomain Interactions with Methylated Histone Tails; 390,000 compounds, 0.56% hits; Potency, µM (top dose mostly 114 µM), actives largely listed as inhibitors; Chromobox protein homolog 1 (Homo sapiens), P83916; AlphaScreen HP1-beta / biotin-H3K9me3 peptide binding; also: nearly all actives have a fitted effect of over 70% in size
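AlphaScreen: HP1-beta (50 nM) preformed 30 min with biotin-H3(1-18)K9me3 peptide (50 nM) in PBS pH 7.4, 0.01% Tween-20. Compound added for 30 min at RT, then streptavidin donor/nickel chelate acceptor beads (10 ug/mL) for 30 min.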
Sfp inh: qHTS Assay for Inhibitors of Bacillus subtilis Sfp phosphopantetheinyl transferase (PPTase) | 4'-phosphopantetheinyl transferase ffp (Bacillus subtilis), Q9F4F7 | Biochemical Sfp PPTase activity, qHTS | Potency, µM, actives largely listed as inhibitors | 310,000 compounds, 3.5% hits | AID 1490, 2009;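 also: the enzyme is Sfp with the accession as filed and its product quenches rhodamine fluorescence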
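After 15 min at room temperature with compound, 15 nM Sfp received 5 uM rhodamine-CoA plus 12.5 uM BHQ-2-ybbR (50 mM Hepes pH 7.6, 10 mM MgCl2). Rate came from the fluorescence difference over 30 min, ex 525/em 598 nm.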
G9a inh: qHTS Assay for Inhibitors of Histone Lysine Methyltransferase G9a; Histone-lysine N-methyltransferase EHMT2 (Homo sapiens), Q96KQ7; G9a H3K9 monomethylation, AlphaScreen, 2 h; Potency, µM (top dose mostly 102 µM), hits mostly inhibitors; 350,000 compounds, 8.8% hits; also: nearly all actives have a fitted effect of over 75% in size
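Readings reflect AlphaScreen signal from monomethyl-H3K9 antibody detection. HMT at 20 nM; substrate b-H3K9 500 nM; cofactor SAM 20 uM; 2 h RT reaction; compounds tested as titrations in qHTS with 15 min preincubation.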
L3MBTL1 inh: qHTS Assay for the Inhibitors of L3MBTL1; Lethal(3)malignant brain tumor-like protein 1 (Homo sapiens), Q9Y468; 230,000 compounds, 0.66% hits; Potency, µM (top dose mostly 57.1 µM), most hits filed as inhibitors; AlphaScreen L3MBTL1–H3K9me1 peptide binding; AID 485360, 2010; also: nearly all actives have a fitted effect of over 60% in size
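AlphaScreen assay: L3MBTL1 (50 nM final) was preincubated 30 min at room temperature with biotinylated H3(1-15)K9me1 peptide (75 nM final), then 30 min with library compounds; streptavidin donor and nickel chelate acceptor beads (10 ug/mL final) added, 30 min dark.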
BAZ2B inh: qHTS Assay for Inhibitors of BAZ2B; 360,000 compounds, 4.4% hits; Potency, µM (doses to about 114 µM), usual class: inhibitors; AlphaScreen BAZ2B-H3K14Ac peptide displacement; AID 504333, 2011; Bromodomain adjacent to zinc finger domain protein 2B (Homo sapiens), Q9UIF8; also: nearly all actives have a fitted effect of over 60% in size
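AlphaScreen luminescence quantifies BAZ2B engagement of H3K14Ac peptide; the protein and biotinylated peptide are both at 50 nM final, buffer PBS pH 7.4 with 0.01% Tween-20, all steps at room temperature.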
JMJD2A Tudor: qHTS Assay for Inhibitors of JMJD2A-Tudor Domain; 390,000 compounds, 4.4% hits; Lysine-specific demethylase 4A (Homo sapiens), O75164; Potency, µM (doses to about 114 µM), most hits filed as inhibitors; AlphaScreen JMJD2A-Tudor / H3K4me3 peptide binding; also: nearly all actives have a fitted effect of over 50% in size
Each line names hits and unclear results; the compound was inactive in the other large screens; ! = not confirmed by another sample. Calls follow the shape of the dose curve; as a rule, active = well fitted curve in the direction sought with a large enough effect; inconclusive = small, poorly fitted or top-dose-only effect, or another doubt; inactive = no such curve, though single readings can be large; an effect the other way counts as inactive or inconclusive.

CC1(C)CC(=O)c2sc(NC(=O)c3cccs3)nc2C1	none
O=C(O)CCN1C(=O)C(=C2CCCCCC2)SC1=S	Sfp inh 50µM, G9a inh 45µM
NS(=O)(=O)c1ccc(NC(=O)COC(=O)C2CC2)cc1	none (no result: Sfp inh, G9a inh, BAZ2B inh)
Cc1ccc[n+](CC(=O)Nc2cc(C(F)(F)F)ccc2Cl)c1	none
CCOC(=O)C1=C(C)N(c2ccc(C)c(C)c2)C(=O)/C1=C\c1ccco1	Sfp inh inconclusive, G9a inh 35µM, BAZ2B inh 32µM, JMJD2A Tudor 32µM
COC(=O)CCCC1=CC2=C(c3ccccc3)C(=O)C(C)(OC(=O)C3CCCC3)C(=O)C2=CN1Cc1ccco1 (stereo unspecified)	Sfp inh 56µM!, BAZ2B inh 71µM, JMJD2A Tudor inconclusive (no result: L3MBTL1 inh)
CC(=NNC(=S)Nc1ccccc1Cl)c1ccccn1	JMJD2A Tudor 56µM (no result: Sfp inh, G9a inh, L3MBTL1 inh, BAZ2B inh)
O=C(NCc1ccco1)/C(=C\c1ccco1)NC(=O)c1ccco1	Sfp inh 45µM, G9a inh 45µM
CC(C)N1CCc2c(sc(NC(=O)c3ccc4ccccc4c3)c2C(N)=O)C1	none (no result: L3MBTL1 inh)
CCO/C=C1/C(=O)N(c2ccc(OC)cc2)C(=O)c2ccccc21	G9a inh 25.1µM
COc1ccc(S(=O)(=O)Nc2nnc(C(C)C)s2)cc1	G9a inh inconclusive, JMJD2A Tudor inconclusive
COc1ccc(CCn2c(=N)c(C(=O)NC3CCCCC3)cc3c(=O)n4ccccc4nc32)cc1	none (no result: L3MBTL1 inh)
COc1cc(C(=O)O)nc2ccc([N+](=O)[O-])cc12	Sfp inh 10µM, G9a inh 18µM, BAZ2B inh 50µM
NC(=O)[C@@H]1CCCNc2c(I)cc([N+](=O)[O-])cc2C(=O)N[C@@H](Cc2ccccc2)C(=O)N[C@@H](Cc2cnc[nH]2)C(=O)N1	G9a inh 8.9µM, BAZ2B inh 50µM, JMJD2A Tudor inconclusive
Cc1cc(NC(=S)NC(=O)c2ccco2)c2ccccc2n1	Sfp inh 28µM, G9a inh inconclusive, JMJD2A Tudor inconclusive
COc1ccccc1-c1sc2cc3c(cc2c1-c1ccc2c(c1)OCO2)OCO3	BAZ2B inh 79.4µM (no result: Sfp inh)
COc1cccc(Cn2c(=O)c(C)nc3cnc(OCc4ccccc4)nc32)c1	none (no result: HP1b binding inh, L3MBTL1 inh, BAZ2B inh, JMJD2A Tudor)
COC(=O)C1=C(C(=O)OC)[C@@H]2N(C)c3ccc(OC)cc3[C@@]23C[C@@H](C(=O)OC)N(S(=O)(=O)c2ccc(C)cc2)C3=N1	none (no result: HP1b binding inh, G9a inh, L3MBTL1 inh, BAZ2B inh, JMJD2A Tudor)
CCCCCCCC/C=C\CCCCCCCC(=O)N[C@H](CO)Cc1ccc(O)cc1	none (no result: HP1b binding inh, G9a inh, L3MBTL1 inh, BAZ2B inh, JMJD2A Tudor)
Cc1ccc(-c2nc3ncccn3c2Nc2ccc3c(c2)OCCO3)cc1	HP1b binding inh inconclusive, G9a inh 44.7µM, BAZ2B inh inconclusive, JMJD2A Tudor inconclusive (no result: L3MBTL1 inh)
CCC(C(=O)N(C)Cc1ccccc1)n1nc(C)c2sc3ccccc3c2c1=O (stereo unspecified)	none (no result: Sfp inh, L3MBTL1 inh)
O=C(Cc1ccc(S(=O)(=O)N2CCOCC2)s1)N(Cc1ccccc1)c1ccccc1	none (no result: Sfp inh)
COC(=O)c1ccccc1NC(=O)COC(=O)c1ccccc1N=Nc1ccc(N(C)C)cc1	HP1b binding inh inconclusive, G9a inh 8.9µM, L3MBTL1 inh 10µM, BAZ2B inh 8.9µM, JMJD2A Tudor 32µM
CC(=O)c1sc(C(=O)O)c(-c2ccco2)c1-c1ccco1	Sfp inh 18µM, L3MBTL1 inh inconclusive (no result: G9a inh)
CCc1ccc(C(=O)c2cn(CC(=O)Nc3ccc(C)c(C)c3)c3ccccc3c2=O)cc1	BAZ2B inh inconclusive (no result: Sfp inh, L3MBTL1 inh)
COc1ccc(CCN(C)Cc2c(O)ccc3cc(Br)ccc23)cc1OC	G9a inh 25µM (no result: L3MBTL1 inh)
COC(=O)c1sccc1S(=O)(=O)N(CC(=O)Nc1cc(C)ccc1C)c1ccc(C)c(C)c1	none (no result: Sfp inh, L3MBTL1 inh)
Cc1cccc(NC(=S)N/N=C/c2cccn2Cc2ccc(F)cc2)c1	G9a inh inconclusive, BAZ2B inh 8.9µM (no result: L3MBTL1 inh)
Cc1cccc(C)c1NC(=O)COC(=O)CCC(=O)c1cccs1	HP1b binding inh inconclusive (no result: L3MBTL1 inh)
C#CCOCCOCCOCCNc1nc(N2CCN(C(=O)[C@H](C)n3cc(CCCN=C(N)N)nn3)CC2)nc(N2CCN(C(=O)[C@H](C)n3cc(CCCN=C(N)N)nn3)CC2)n1	G9a inh 79µM

Source: PubChem BioAssay
